Screening results: PubChem, National Center for Advancing Translational Sciences (NCATS)
Rows were chosen to be rich in hits. Some 5.5% of all compounds tested hit in one or more screens of this group.
Gal4-VP16 FLuc: VP16 counterscreen qHTS for inhibitors of ROR gamma transcriptional activity; AID 2546, 2010; Drosophila S2 Gal4-VP16 UAS-luciferase, luminescence, 20 h; hit rate 3.5% among 310,000; Potency, µM (highest dose often 53.6 µM), hits mostly inhibitors;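 further: Gal4-VP16 expression switched on by copper sulfate through the metallothionein promoter; nearly all actives have a fitted effect of over 50% in size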
Integrin act MD: qHTS for Activators of Integrin-Mediated Alleviation for Muscular Dystrophy | alpha7betagal myoblasts, beta-gal FDG fluorescence, 48 h | Potency, µM (doses to about 38.3 µM), usual class: activators | hit rate 0.064% among 350,000; further: nearly all actives have a fitted effect of over 60% in size
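alpha7betagal+/- myoblasts (passage 13, 250/well) treated 48 h at 37C with compounds at 1:260 dilution of DMSO stock. Lysed, then beta-galactosidase activity read as FDG fluorescence (ex 480/em 540) after 30 min, with pre-read for autofluorescence.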
RORgamma inh: qHTS for inhibitors of ROR gamma transcriptional activity; hit rate 5.4% among 310,000; Nuclear receptor ROR-gamma (Mus musculus), P51450; AID 2551, 2010; Potency, µM (doses to about 53.6 µM), hits mostly inhibitors; Drosophila S2 Gal4-RORgamma UAS-luciferase reporter, 20 h; further: nearly all actives have a fitted effect of over 60% in size
Target sequence (P51450 whole entry, looked up, the tested form may be a part): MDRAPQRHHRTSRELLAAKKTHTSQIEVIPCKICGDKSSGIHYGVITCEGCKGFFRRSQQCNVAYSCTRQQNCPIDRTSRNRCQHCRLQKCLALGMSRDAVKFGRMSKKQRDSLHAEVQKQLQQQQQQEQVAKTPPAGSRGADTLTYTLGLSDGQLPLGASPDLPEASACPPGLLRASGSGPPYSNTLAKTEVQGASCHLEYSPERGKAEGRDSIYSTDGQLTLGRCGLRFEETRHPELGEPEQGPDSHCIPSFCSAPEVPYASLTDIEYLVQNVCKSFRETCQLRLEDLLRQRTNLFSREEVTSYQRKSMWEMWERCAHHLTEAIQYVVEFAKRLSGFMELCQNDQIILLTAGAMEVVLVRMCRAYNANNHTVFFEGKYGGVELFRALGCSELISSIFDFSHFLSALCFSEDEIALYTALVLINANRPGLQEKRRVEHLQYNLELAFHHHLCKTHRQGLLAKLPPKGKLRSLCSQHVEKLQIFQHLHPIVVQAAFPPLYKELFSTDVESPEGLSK
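Stable Schneider cell line, Gal4 DNA-binding domain fused to ROR gamma, UAS-luciferase. Cmpd 1 hr RT → CuSO4 700 uM final → 20 hr RT → luciferase reagent 10 min → luminescence.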
uPA generation: qHTS for Inhibitors of Cell Surface uPA Generation; hit rate 0.31% among 330,000; AID 540303, 2011; Potency, µM (top dose mostly 38.3 µM), actives largely listed as inhibitors; cell surface uPA generation assay, qHTS; active means well fitted inhibition curve with a large enough effect; inconclusive means small, poorly fitted or top-dose-only effect; inactive means no such curve, though single readings can be large or run the other way; tested in mouse RAW 264.7 cells; further: nearly all actives have a fitted effect of over 55% in size
Mito fusion act: qHTS Assay for Small Molecule Inhibitors of Mitochondrial Division or Activators of Mitochondrial Fusion; Potency, µM (series often up to 46.1 µM), usual class: activators; hit rate 0.23% among 320,000; S. cerevisiae fusion-defective mutant growth rescue, CellTiterGlo 48 h; further: nearly all actives have a fitted effect of over 45% in size
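Yeast fusion mutant, YPEG (non-fermentable carbon), compound, 48 h at 37C non-permissive; CellTiterGlo added, 10 min RT, luminescence read. Rescued growth = division inhibition.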
Chronic BCR inh: qHTS Assay to Find Inhibitors of Chronic Active B-Cell Receptor Signaling | ABC-DLBCL IkBa-CBG/CBR reporter, luminescence ratio, 4 h | Potency, µM (highest dose often 46.1 µM), usual class: inhibitors | hit rate 0.05% among 340,000; active means well fitted inhibition curve with a large enough effect in the signal ratio, with a control signal flat, not every such curve was filed as active; inconclusive means small, poorly fitted or top-dose-only effect, or effect the other way, or a change in a side signal; the % refers to the signal ratio
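Compounds up to 46 uM were incubated four hours with TMD8 cells whose green CBG68 luciferase is fused to IkappaBalpha; red CBR luminescence normalised the signal, and concentration-effect curves were fitted to fusion, red and ratio data.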
Numbers stand for hits; – = inactive; ? = inconclusive; · = no result given; [ ] = another dose, or the depositor's remark. Unless noted, the call rests on the fitted dose curve; in most records, active means well fitted curve in the direction sought with a large enough effect; inconclusive means small, poorly fitted or top-dose-only effect, or another doubt; inactive means no such curve, though single readings can be large; an effect the other way counts as inactive or inconclusive.

SMILES	Gal4-VP16 FLuc	Integrin act MD	RORgamma inh	uPA generation	Mito fusion act	Chronic BCR inh
CC(C)CCNC(=S)Nc1ccccc1F	11µM	–	7.9µM	–	–	–
Cn1cccc1CNC(=S)Nc1cc(F)cc(F)c1	–	–	–	–	–	–
CSc1cccc(NC(=S)N2CCC(N(C)C3CCCCC3C)CC2)c1 (stereo not given)	–	–	12.6µM	–	–	?
C#C[C@]1(OC(C)=O)CC[C@H]2[C@@H]3CCC4=CC(=O)CC[C@@H]4[C@H]3CC[C@@]21C	–	·	?	·	·	·
COc1ccc(OC)c(NC(=S)N(CCc2c(C)[nH]c3ccc(C)cc23)Cc2cccs2)c1	–	–	10µM	–	–	–
Cc1ccc(NC(=O)Cn2c(O)c(N=NC(N)=O)c3ccccc32)cc1	–	–	–	–	–	–
CCC1(c2ccc(F)cc2)NC(=O)N(CC(=O)Nc2ccc(-c3nc4ccc(C)cc4s3)cc2)C1=O (stereo not given)	–	–	0.45µM	–	–	–
CNC(=S)N/N=C/c1c(C)nn(-c2cccc(Cl)c2)c1Cl	1.3µM	?	2µM	–	–	?
Cc1nn(C)c(C)c1/C=N/NC(=O)CCn1nc(C)c([N+](=O)[O-])c1C	3.5µM	–	–	–	–	–
Cc1cc(N/N=C/c2ccncc2)nc2ccccc12	–	?	?	?	–	–
CC(C)CO/N=C1/C[C@@H](O)[C@@H](O)[C@@H]2[C@@H]3C(=O)N(Cc4ccccc4)C(=O)[C@H]3CC[C@@H]12	–[10 µM]	·	–[10 µM]	·	·	·
CCCC[C@@H]1CCCO[C@@](C(=O)NCc2ccc(S(C)(=O)=O)cc2)(C(F)(F)F)C1	–	·	–	·	·	·
COc1ccc(C(=O)N2CCC3(CC2)CCN(c2ccncc2)CC3)cc1	–	·	–	·	·	·
Cc1ccc(C(=O)ONc2ccc(N=O)cc2)cc1	12.6µM	–	25.1µM	–	–	–
Cc1cc(N/N=C/c2ccc(N(C)C)cc2)c2ccccc2n1	?	–	16µM	–	–	–
Cc1ccc(S(=O)(=O)CC(=O)Nc2sc3c(c2C#N)CCCC3)cc1	·	·	·	·	·	–
CC1CCN(S(=O)(=O)N2CCC(C(=O)NCc3ccccc3Cl)CC2)CC1	·	·	·	·	·	–
O=C(O)c1cccc(-c2ccc(/C=c3/sc4nc5ccccc5n4c3=O)o2)c1	–	–	–	–	32µM	?
Cc1ccc(NC(=S)N2CCN(S(=O)(=O)c3ccc(C)cc3)CC2)cc1	–	–	12.6µM	–	–	–
O=C1/C(=C/c2ccccc2Cl)SC(=S)N1CCC(=O)N1CCCCC1CCO (stereo not given)	–	–	–	–	–	?
Cc1ccc(OCCCN2C(=O)C(=O)c3cccc(C)c32)cc1	13µM	–	7.9µM	–	–	–
COc1cccc(C(=O)Nc2nc3ccccc3s2)c1	14.1µM	–	12.6µM	?	–	?
Cc1ccc(O)c(-c2cc(-c3cccc(F)c3)n[nH]2)c1	?	–	?	–	–	?
Cc1nnc(SC2CC(=O)N(c3ccccc3)C2=O)s1 (stereo not given)	1µM	–	1.1µM	–	–	?
COc1ccc(CC(=O)OCC(=O)Nc2ccc3c(c2)OCO3)cc1	–	–	–	–	–	–
SMILES	Gal4-VP16 FLuc	Integrin act MD	RORgamma inh	uPA generation	Mito fusion act	Chronic BCR inh
CCOc1ccc2nc(N/C(N)=N/S(C)(=O)=O)nc(C)c2c1	–	–	–	–	–[9.22 µM]	?
Cc1ccc(/C=C/c2nc3ccccc3[nH]2)o1	–	–	11µM	–	–	?
O=C(Nc1nc2ccccc2[nH]1)Nc1ccccc1F	?	?	?	–	–	?
O=C(C1=C[C@@H](c2ccc3c(c2)OCO3)C[C@@H](OCc2ccc(CO)cc2)O1)N1CCOCC1	–	–	–	–	–	–
CC(=O)Nc1nc2ccccc2n1Cc1ccccc1C	3.2µM	–	2µM	–	–	?
Cc1ccc(C(=O)NCC(=O)NCc2ccc(Cl)cc2)s1	·	–	·	–	·	–
CCc1ccc(/C=C2\SC(=S)N(CCCC(=O)N3CCN(C)CC3)C2=O)cc1	·	–	·	·	·	·
CC(C)OC(=O)CC1C(=O)NCCN1C(=S)NC(=O)c1ccc(F)cc1 (stereo not given)	8.91µM	–	3.16µM	–	–	–
Cc1nc(NC(=O)c2ccccc2)sc1C1(C)CC(c2c(Cl)cccc2Cl)=NO1 (stereo not given)	–	–	–	?	?	–
COc1ccc(/C(C)=N/N2C(=O)c3ccccc3NC2c2ccc(O)c(OC)c2)cc1 (stereo not given)	–	–	?	?	–	?
CC(C)c1ccc(N2C(=O)CC(Sc3ncn[nH]3)C2=O)cc1 (stereo not given)	?	–	?	–	–	?
CC(=N\Nc1ccc(Cl)cc1)/C(=N/O)C(=O)Nc1ccccc1	–	–	?	–	–	–
CCOC(=O)C1=C(C)N(C)C(=S)NC1c1ccccc1Cl (stereo not given)	?	–	8.91µM	–	–	–
S=C(S)OC1CC2CC1C1CCCC21 (stereo not given)	·	·	·	–	18µM	·
CC1CC(C)CN(S(=O)(=O)c2ccc(C(=O)Nc3sccc3C(N)=O)cc2)C1 (stereo not given)	?	–	–	–	–	–
CC[n+]1c(/C=C/C=C2/N(C)c3ccccc3C2(C)C)sc2ccccc21	·	·	·	·	–	·
O=C1OC(c2cccs2)=N/C1=C\c1ccc(-c2cccc(Cl)c2)o1	–	–	?	·	–	–
CSc1ncccc1C(=O)N1CCN(S(=O)(=O)c2ccccc2)CC1	–	?	–	–	–	–
CC(C)c1ccc(OCC(=O)NCc2n[nH]c(=O)c3ccccc23)cc1	·	–	·	–	–	–
O=C(CCN1CCOCC1)NNC(=S)NC(=O)c1ccccc1	–	–	14µM	–	–	–
CCn1c2ccccc2c2cc(/C=N/n3c(-c4cc(C)[nH]n4)n[nH]c3=S)ccc21	?	–	–	–	–	–
COc1cc(N=Nc2cccc(S(N)(=O)=O)c2)c2ccccc2c1N	–	–	11.2µM	–	–	?
Cc1ccc(NC(=S)NCCc2c[nH]c3ccccc23)cc1	20µM	–	7.94µM	–	–	–
CSc1cccc(NC(=S)Nc2ccc(F)cc2)c1	?	–	?	–	–	?
COc1ccc(CNC(=O)c2ccc3ccccc3n2)cc1	–	?	–	–	–	–
Cc1cccc(C(=O)NC(=S)NNC(=O)c2ccc(Cl)cc2)c1	?	–	10µM	–	–	?
CCCCCCNC(=O)c1cn(CC)c2cc(N3CCN(C)CC3)c(F)cc2c1=O	13µM	–	11µM	?	–	–
